SMILES strings stand for the structures. Hit rate of the full screen: of about 13,000 compounds, about 3,200 (25%) showed an effect of 50% or more. This is one part of the list.

The experiment relates to P. falciparum stage V gametocytes. Further details: BacTiter-Glo ATP luminescence viability of purified stage V gametocytes in 384-well plates, per cent inhibition versus DMSO. To be noted: 48 h, 5 µM; inhibitor.
The % Inhibition is the change of the read-out against control, counted positive when it falls. `O=C(Nc1ccc(F)c(Cl)c1)NC1CCN(c2ccnc3cc(Cl)ccc23)C1` (stereo not drawn) [TCMDC-133404]: the “% Inhibition” value came to -39.28%.
The figure for `COc1cc(CNC[C@@H](O)[C@H](Cc2ccccc2)NC(=O)c2cc(OC(C)C)cc(N3CCCS3(=O)=O)c2)cc(OC)c1` [TCMDC-134559] is 3.73%.
Consider `O=S(=O)(c1c(Cl)cc(Cl)cc1Cl)N1CCCCC(c2ccc(Cl)cc2)=N1` [TCMDC-134526], for which the “% Inhibition” value is on record as -3.325%.
The result for `COc1ccc(CN(C)C(=O)CCNS(=O)(=O)c2ccc3c(c2)OCCCO3)cc1F` [TCMDC-125302] reads 27.77%; that for `O=C(NC(Nc1ccc([N+](=O)[O-])cc1)C(Cl)(Cl)Cl)c1cccc(Cl)c1` (stereo not drawn) [TCMDC-124129], 26.63%; that for `c1ccc2cc3c(Nc4ccc(N5CCCCC5)cc4)ccnc3cc2c1` [TCMDC-123505], -37.48%.
Take `COc1cc(Cc2cnc(N)nc2N)ccc1OCc1ccc(-c2ccccc2C#N)cc1` [TCMDC-138638]: the “% Inhibition” value is on record as -1.728%.
The figure for `N#Cc1ccc2[nH]cc(CN3CCC4(CC3)CN(CCNCc3ccccc3)C(=O)O4)c2c1` [TCMDC-136732] is -34.87%; for `Clc1ccc2c(NCCc3ccccn3)ccnc2c1` [TCMDC-123461] it is 8.42%; for `COc1ccc(NC(=O)c2cn(-c3ccc(C(C)(C)C)cc3)nc2C)cc1N1CCN(C)CC1` [TCMDC-138689] it is -23.67%.
The result for `COc1ccc(C2CCN(CCN3CCC(NC(=O)c4ccc(-c5cccc(C(F)(F)F)c5C(F)(F)F)cc4)CC3)CC2)c(OC)c1` [TCMDC-135427] reads -31.75%; that for `N#Cc1cccc(Nc2cc(C(F)(F)F)nc(Nc3ccccc3)n2)c1` [TCMDC-133458], 7.387%; that for `CCOC(=O)CN1Cc2cc(NCc3ccc4ccc5nc(C)[nH]c(=O)c5c4c3)ccc2C1=O` [TCMDC-137815], 10.92%.
As to `OC(CNc1ccnc(Nc2cccc(Cl)c2)n1)c1cccc(C(F)(F)F)c1` (stereo not drawn) [TCMDC-136586], the “% Inhibition” value is on record as -39.19%.
For `COc1ccc2nccc([C@@H](O)CN3CCC(NCc4nc5c(F)cccc5[nH]4)CC3)c2c1` [TCMDC-140760], the “% Inhibition” value is given as 20.74%.
The result for `COc1ccccc1C1CC(c2ccc(Br)cc2)=NN1C(=O)c1ccccc1` (stereo not drawn) [TCMDC-125622] reads 32.36%; that for `COCCN1CCN(Cc2ccc(-c3ccc(-c4nc5ccc(F)cc5[nH]4)cc3)cc2)CC1` [TCMDC-133022], -25.91%; that for `CCN1CCc2nc3ccccc3c(C(=O)Nc3ccc(C#N)cc3)c2C1` [TCMDC-124513], 54.17%.
As to `Cc1cc(CN2CCC(N3CC(c4ccccc4)(c4ccccc4)OCC3=O)C2)ccc1O` (stereo not drawn) [TCMDC-136340], the “% Inhibition” value is given as -6.883%.
The figure for `COc1ccc(C2CCN(CCCCNC(=O)c3ccc(NC(=O)c4ccc(Cl)cc4)cc3)CC2)cc1Cl` [TCMDC-138366] is 81.78%; for `COc1cc(Cc2cnc(N)nc2N)ccc1OCc1csc(-c2ccc(Cl)cc2)n1` [TCMDC-138680] it is 16.88%; for `O=C(Nc1ccc(Br)cc1)N(CCN1CCOCC1)CC(O)COc1ccc(Cl)c(F)c1` (stereo not drawn) [TCMDC-141493] it is -10.57%.
Consider `CC[C@H]1CN2CC[C@@H]1C[C@H]2[C@H](O)c1cc(N2CCC(C)CC2)nc2ccc(OC)cc12` [TCMDC-141419], for which the “% Inhibition” value came out at 96.92%.
Consider `CCn1c(-c2nonc2N)nc2c(-c3cccc(NC(=O)Nc4ccccc4OC)c3)ncc(OCCCN)c21` [TCMDC-136190], for which the “% Inhibition” value is 111.9%.
With `Cc1cc(NN=Cc2ccccc2F)c2cc(C(F)(F)F)ccc2n1` [TCMDC-142027], the “% Inhibition” value worked out at -61.45%.
For `COc1ccc(NC(=O)[C@H](CC(C)C)Nc2cc(C)nc(NCCc3ccccc3OC)n2)cc1` [TCMDC-134805], the “% Inhibition” value stood at -9.787%.
On to `CC(=O)Nc1cc(C(=O)Nc2cccc(-c3csc(-c4nc5ccccc5[nH]4)c3)c2)ccc1C` [TCMDC-132397], for which the “% Inhibition” value came out at -24.51%.
With `CCN(CC)CCN(CCN(CC)CC)c1ccc(-c2nc3cc(Cl)c(Cl)cc3[nH]2)cc1` [TCMDC-139329], the “% Inhibition” value came out at 70.38%.
The figure for `N#Cc1cccc(CN(Cc2ccc(Cl)c(Cl)c2)S(=O)(=O)c2cccc([N+](=O)[O-])c2)c1` [TCMDC-141594] is 51.09%; for `CC(C)NCc1cccc(-c2cccc(-c3nc4ccccc4[nH]3)c2)c1` [TCMDC-132748] it is 37.6%.
Consider `CC(=O)c1cccc(NC(=O)NC2CCN(c3ccnc(Nc4ccc(F)cc4)n3)C2)c1` (stereo not drawn) [TCMDC-133594], for which the “% Inhibition” value amounted to -13.54%.
On to `CC(C)(C)NCCN(Cc1ccc(-c2ccc(C(F)(F)F)cc2)cc1)C(=O)Cn1c(SCc2ccc(F)cc2)nc(=O)c2c1CCC2` [TCMDC-140978], for which the “% Inhibition” value is recorded as 110.1%.
The figure for `O=C(NCCSCc1c(F)cccc1Cl)c1cnc2c(c1)nc(-c1cnc(-c3ccccc3)[nH]1)n2CCc1cnc[nH]1` [TCMDC-139691] is -6.07%; for `CCOc1cc(C)ccc1C1CCN(CCCCNC(=O)c2nc(-c3ccc(C(F)(F)F)cc3)[nH]c2C)CC1` [TCMDC-138585] it is -10.92%.
In the case of `CCNC(=O)CCc1cccc(Br)c1` [TCMDC-137648], the “% Inhibition” value was found to be 26.26%.
In the case of `CCNc1cc(C(=O)N[C@@H](Cc2ccccc2)[C@H](O)CN[C@H](C)C(C)(C)C)cc(N2CCCCS2(=O)=O)c1` [TCMDC-135194], the “% Inhibition” value is 4.242%.
The result for `CC(C)c1cc(C(=O)N[C@@H](Cc2ccccc2)[C@H](O)CNC2CCCCC2)cc(N2CCCC2=O)c1` [TCMDC-138861] reads 41.96%.
The figure for `CCCNC(=O)C1CCN(C(c2ccccc2)c2ccc(Cl)c(Cl)c2)CC1` (stereo not drawn) [TCMDC-135517] is -34.35%; for `Cc1cc(N)c2cc(NC(=O)c3cccc4ccccc34)ccc2n1` [TCMDC-139378] it is 63.27%; for `O=C(NCC1CC1)C1Cc2c([nH]c3ccc(Br)cc23)C2(CCN(CCc3ccccc3)CC2)N1` (stereo not drawn) [TCMDC-141180] it is -28.21%.
Turning to `CN1CCCC1CCNCc1cccc(-c2cnc(N(C)C3CCCCC3)nc2)c1` (stereo not drawn) [TCMDC-133141], the “% Inhibition” value stood at 75.89%.
Take `Cc1ccc(NC(=O)c2ccc(N3CCN(c4ccncc4)CC3)cn2)cc1F` [TCMDC-135156]: the “% Inhibition” value is recorded as 103.4%.
With `Oc1ccc(Nc2ccnc3cc(Cl)ccc23)cc1` [TCMDC-125528], the “% Inhibition” value stood at -45.78%.
Turning to `O=C(NCCNc1ccnc2cc(Cl)ccc12)c1ccccc1F` [TCMDC-125232], the “% Inhibition” value is reported as -18.32%.
Regarding `Cc1ccc(O)cc1Nc1c(C(N)=O)cnc2ccc(-c3cncs3)cc12` [TCMDC-138565], the “% Inhibition” value is 46.98%.

These data come from paper PMC4552634, “A New Set of Chemical Starting Points with Plasmodium falciparum Transmission-Blocking Potential for Antimalarial Drug Discovery” (PLoS ONE, 2015).
